# Measured values reported in PubChem BioAssay (NCATS).
# Active and inactive are the calls of the source. Calls follow the shape of the dose curve; as a rule, active = well fitted curve in the direction sought with a large enough effect; inconclusive = small, poorly fitted or top-dose-only effect, or another doubt; inactive = no such curve, though single readings can be large; an effect the other way counts as inactive or inconclusive.
# Test system: not listed separately
# Experiment: qHTS for Inhibitors of Cell Surface uPA Generation: Validation Assay (AID 493164)
# Details: mouse cells, plasminogen activation; series mostly up to 38.3 µM
# Method in brief: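 RAW 264.7 cells (4000/well) were plated overnight, then exposed for 18 h at 37 C, 5% CO2 to compounds in a 7-point 1:5 titration (2.45 nM–38.3 uM final). Intracellular ATP was read by ATP-Lite luminescence.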
row,Compound,outcome
1,COc1cc2c(cc1OC)-c1cc(=Nc3c(C)cc(C)cc3C)n(C)c(=O)n1CC2,inactive
2,COCCc1ccc(OCC(O)CNC(C)C)cc1 (stereo not given),inactive
3,NC(=O)N1c2ccccc2C=Cc2ccccc21,inactive
4,CCCCCN(CCCCC)C(=O)C(CCC(=O)O)NC(=O)c1ccc(Cl)c(Cl)c1 (stereo not given),inactive
5,NC(N)=NC(=O)Cc1c(Cl)cccc1Cl,inactive
6,CN(C)CC[C@@H](c1ccc(Br)cc1)c1ccccn1,inactive
7,CNCCC(Oc1ccccc1OC)c1ccccc1 (stereo not given),inactive
8,C[N+](C)(C)CCOC(=O)CCC(=O)OCC[N+](C)(C)C,inactive
9,NC(N)=N/N=C/c1c(Cl)cccc1Cl,inactive
10,O=C1NCN(c2ccccc2)C12CCN(CCCC(c1ccc(F)cc1)c1ccc(F)cc1)CC2,inactive
11,C[N+](C)(C)CCCCCCCCCC[N+](C)(C)C,inactive
12,COc1ccc(CN(CCN(C)C)c2ccccn2)cc1,inactive
13,CC[N+](C)(C)c1cccc(O)c1,inactive
14,c1cnc(N2CCN(Cc3ccc4c(c3)OCO4)CC2)nc1,inactive
15,CC1=C(C)C(=O)C(CCCCC#CCCCC#CCO)=C(C)C1=O,inactive
16,CCN1CCc2nc(N)oc2CC1,inactive
17,O=C(O)CN(CCN(CC(=O)O)CC(=O)O)CCN(CC(=O)O)CC(=O)O,inactive
18,CC(C)COCC(CN(Cc1ccccc1)c1ccccc1)N1CCCC1 (stereo not given),inactive

row,Compound,outcome
1,CCCCNc1c(C(=O)OCC)c(C)nc2c1cnn2CC,inactive
2,CC(C)NNC(=O)c1ccncc1,inactive
3,O=C(CCCN1CCC(O)(c2cccc(C(F)(F)F)c2)CC1)c1ccc(F)cc1,inactive
4,CC1=NS(=O)(=O)c2cc(Cl)ccc2N1,inactive
5,Cc1nc2c([nH]1)c(=O)n(C)c(=O)n2Cc1ccco1,inactive
6,COC(=O)[C@@H](N)Cc1ccc(O)c(O)c1,inactive
7,C[C@]12C=CC(=O)C=C1CC[C@H]1[C@@H]3C[C@@H](O)[C@](O)(C(=O)CO)[C@@]3(C)C[C@H](O)[C@@]12F,inactive
8,Nc1c2c(nc3ccccc13)CCCC2O (stereo not given),inactive
9,CN(C(=O)CCCOc1ccc2[nH]c(=O)ccc2c1)C1CCCCC1,inactive
10,CCOC(=O)C1=C(C)NC(C)=C(C(=O)OC)C1c1cccc(Cl)c1Cl (stereo not given),inactive
11,CC(=O)Nc1nnc(S(N)(=O)=O)s1,inactive
12,CC(N=C(NC#N)Nc1ccncc1)C(C)(C)C (stereo not given),inactive
13,c1ccc2c(c1)CCCC2C1=NCCN1 (stereo not given),inactive
14,CC(=O)OC(C)C[N+](C)(C)C (stereo not given),inactive
15,Cc1ccc(=O)n(-c2ccccc2)c1,inactive
16,OC(CCN1CCCCC1)(c1ccccc1)C1CCCCC1 (stereo not given),inactive
17,Cc1nc2sccn2c(=O)c1CCN1CCC(=C(c2ccc(F)cc2)c2ccc(F)cc2)CC1,inactive
18,CCN(CC)CCNC(=O)c1cc(S(C)(=O)=O)ccc1OC,inactive

# Biological target: Galactokinase (Homo sapiens) (UniProt P51570)
# Sequence (P51570 whole entry, looked up): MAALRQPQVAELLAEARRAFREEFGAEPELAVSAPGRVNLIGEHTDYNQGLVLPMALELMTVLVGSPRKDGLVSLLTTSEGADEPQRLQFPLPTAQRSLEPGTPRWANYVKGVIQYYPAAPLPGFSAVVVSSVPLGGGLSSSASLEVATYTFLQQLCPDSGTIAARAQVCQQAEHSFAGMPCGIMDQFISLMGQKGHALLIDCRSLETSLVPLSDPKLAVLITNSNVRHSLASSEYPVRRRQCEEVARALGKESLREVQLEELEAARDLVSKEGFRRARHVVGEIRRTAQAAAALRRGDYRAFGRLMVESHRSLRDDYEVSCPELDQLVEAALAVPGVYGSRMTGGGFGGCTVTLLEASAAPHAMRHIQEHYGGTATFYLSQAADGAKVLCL
# Experiment: qHTS Validation Assay for Inhibitors of Human Galactokinase (GALK) (AID 493189)
# Details: purified human GALK enzyme activity, qHTS 7-point titration; series mostly up to 57.5 µM
# Method in brief: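 Inhibition was measured as remaining ATP, detected by luciferase luminescence after a 1 h room-temperature reaction. Final conditions: 5 nM GALK, 100 uM galactose, 35 uM ATP, pH 8.0 HEPES buffer.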
row,Compound,outcome
1,COc1cc2c(cc1OC)-c1cc(=Nc3c(C)cc(C)cc3C)n(C)c(=O)n1CC2,inactive
2,COCCc1ccc(OCC(O)CNC(C)C)cc1 (stereo not given),inactive
3,NC(=O)N1c2ccccc2C=Cc2ccccc21,inactive
4,CCCCCN(CCCCC)C(=O)C(CCC(=O)O)NC(=O)c1ccc(Cl)c(Cl)c1 (stereo not given),inactive
5,NC(N)=NC(=O)Cc1c(Cl)cccc1Cl,inactive
6,CN(C)CC[C@@H](c1ccc(Br)cc1)c1ccccn1,inactive
7,CNCCC(Oc1ccccc1OC)c1ccccc1 (stereo not given),inactive
8,C[N+](C)(C)CCOC(=O)CCC(=O)OCC[N+](C)(C)C,inactive
9,NC(N)=N/N=C/c1c(Cl)cccc1Cl,inactive
10,O=C1NCN(c2ccccc2)C12CCN(CCCC(c1ccc(F)cc1)c1ccc(F)cc1)CC2,inactive
11,C[N+](C)(C)CCCCCCCCCC[N+](C)(C)C,inactive
12,COc1ccc(CN(CCN(C)C)c2ccccn2)cc1,inactive
13,CC[N+](C)(C)c1cccc(O)c1,inactive
14,c1cnc(N2CCN(Cc3ccc4c(c3)OCO4)CC2)nc1,inactive
15,CC1=C(C)C(=O)C(CCCCC#CCCCC#CCO)=C(C)C1=O,inactive
16,CCN1CCc2nc(N)oc2CC1,inactive
17,O=C(O)CN(CCN(CC(=O)O)CC(=O)O)CCN(CC(=O)O)CC(=O)O,inactive

row,Compound,outcome
1,CC(C)COCC(CN(Cc1ccccc1)c1ccccc1)N1CCCC1 (stereo not given),inactive
2,CCCCNc1c(C(=O)OCC)c(C)nc2c1cnn2CC,inactive
3,CC(C)NNC(=O)c1ccncc1,inactive
4,CC1=NS(=O)(=O)c2cc(Cl)ccc2N1,inactive
5,Cc1nc2c([nH]1)c(=O)n(C)c(=O)n2Cc1ccco1,inactive
6,COC(=O)[C@@H](N)Cc1ccc(O)c(O)c1,inactive
7,C[C@]12C=CC(=O)C=C1CC[C@H]1[C@@H]3C[C@@H](O)[C@](O)(C(=O)CO)[C@@]3(C)C[C@H](O)[C@@]12F,inactive
8,Nc1c2c(nc3ccccc13)CCCC2O (stereo not given),inactive
9,CN(C(=O)CCCOc1ccc2[nH]c(=O)ccc2c1)C1CCCCC1,inactive
10,CCOC(=O)C1=C(C)NC(C)=C(C(=O)OC)C1c1cccc(Cl)c1Cl (stereo not given),inactive
11,CC(=O)Nc1nnc(S(N)(=O)=O)s1,inactive
12,c1ccc2c(c1)CCCC2C1=NCCN1 (stereo not given),inactive
13,CC(=O)OC(C)C[N+](C)(C)C (stereo not given),inactive
14,Cc1ccc(=O)n(-c2ccccc2)c1,inactive
15,OC(CCN1CCCCC1)(c1ccccc1)C1CCCCC1 (stereo not given),inactive
16,Cc1nc2sccn2c(=O)c1CCN1CCC(=C(c2ccc(F)cc2)c2ccc(F)cc2)CC1,inactive
17,CCN(CC)CCNC(=O)c1cc(S(C)(=O)=O)ccc1OC,inactive
